# CtBP-E1A inh: blocks the CtBP interaction with E1A. AlphaScreen GST-E1A/His-CtBP binding, 1536-well; hits give low values. activity change, % (concentration not given with the values). 340,000 compounds, 0.49% hits. AID 651724; in the data active = activity change below about -65%; inconclusive = mostly about -30% to -63%; also: % is scaled to controls: 0 for no effect and ±100 for the full control effect
#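 Steps: dispense buffer (Tris pH 8.0, NaCl 300 mM, TCEP 1 mM, BSA, Tween 20); add 5X protein mix (GST-E1A, His-CtBP, 125 nM each); pin 23 nL compound; 2 h at 37 °C, dark; add 5X beads (50 ug/mL); 1 h; read.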
# JMJD2A Tudor inh: inhibitors of human JMJD2A Tudor domain; O75164; AlphaScreen JMJD2A-Tudor / H3K4me3 peptide binding; Potency, µM (series often up to 114 µM), without a hit: at the top dose activity change, negative = inhibition, actives largely listed as inhibitors; 390,000 compounds, 4.4% hits; AID 504339; also: potency is read from the fitted curve at half-maximal effect; % is scaled to controls: 0 for no effect and ±100 for the full control effect; nearly all actives have a fitted effect of over 50% in size
# TDP1 inh: inhibitors of human tyrosyl-DNA phosphodiesterase TDP1; Q9NUW8; recombinant TDP1, AlphaScreen DNA substrate cleavage; Potency, µM (titrated, usually from 130 µM), inactives show top-dose activity change, negative = inhibition, actives largely listed as inhibitors; 350,000 compounds, 0.28% hits; also: potency is read from the fitted curve at half-maximal effect; % is scaled to controls: 0 for no effect and ±100 for the full control effect; nearly all actives have a fitted effect of over 40% in size
# Target sequence (Q9NUW8 whole entry, looked up): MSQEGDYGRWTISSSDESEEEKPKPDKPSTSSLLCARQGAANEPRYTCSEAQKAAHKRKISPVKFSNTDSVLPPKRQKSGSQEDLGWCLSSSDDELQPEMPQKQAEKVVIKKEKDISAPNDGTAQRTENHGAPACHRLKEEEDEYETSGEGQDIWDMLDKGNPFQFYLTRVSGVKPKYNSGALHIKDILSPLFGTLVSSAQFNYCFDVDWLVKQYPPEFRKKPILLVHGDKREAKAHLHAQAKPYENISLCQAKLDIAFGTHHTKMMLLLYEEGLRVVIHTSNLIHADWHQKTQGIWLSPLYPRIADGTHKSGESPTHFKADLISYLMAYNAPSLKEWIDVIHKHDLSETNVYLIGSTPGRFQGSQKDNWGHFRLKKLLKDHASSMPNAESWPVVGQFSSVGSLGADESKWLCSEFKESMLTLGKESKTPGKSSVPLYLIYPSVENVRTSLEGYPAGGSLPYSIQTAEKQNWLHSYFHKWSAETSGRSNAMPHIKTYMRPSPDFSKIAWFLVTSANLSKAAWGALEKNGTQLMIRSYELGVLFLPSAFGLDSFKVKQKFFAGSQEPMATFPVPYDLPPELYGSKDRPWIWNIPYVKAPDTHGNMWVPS
#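 Here, a 5' biotin and 3' phosphotyrosine-FITC DNA oligonucleotide reports Tdp1 activity: intact substrate bridges AlphaScreen beads, while cleavage leaves a 3' phosphate and drops signal. All incubations at room temperature.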
# HP1b chromo inh: inhibitors of HP1-beta chromodomain binding to methylated histone tails; P83916; AlphaScreen HP1-beta / biotin-H3K9me3 peptide binding; Potency, µM (titrated, usually from 114 µM), for inactives: top-dose activity change, negative = inhibition, actives largely listed as inhibitors; 390,000 compounds, 0.56% hits; AID 540317; also: potency is read from the fitted curve at half-maximal effect; nearly all actives have a fitted effect of over 70% in size
# Target sequence (P83916 whole entry, looked up): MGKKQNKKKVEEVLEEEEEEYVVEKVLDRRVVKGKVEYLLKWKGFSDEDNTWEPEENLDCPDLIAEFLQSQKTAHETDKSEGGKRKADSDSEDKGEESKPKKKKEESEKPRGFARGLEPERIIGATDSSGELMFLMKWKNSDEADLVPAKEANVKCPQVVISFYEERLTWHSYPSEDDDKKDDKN
#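 HP1-beta protein (50 nM final) preincubated 30 min at room temperature with biotinylated H3(1-18)K9me3 peptide (50 nM) in PBS pH 7.4, 0.01% Tween-20, then compound added for 30 min. AlphaScreen streptavidin donor/nickel chelate acceptor beads (10 ug/mL final), 30 min dark, luminescence read.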
# Six1-Eya2 inh: blocks human Six1 binding to Eya2. AlphaScreen GST-Six1/His-Eya2 binding, biochemical; hits give low values. activity change, % (no concentration beside the values). 360,000 compounds, 0.56% hits; in the data active = activity change below about -65%; inconclusive = mostly about -30% to -63%; also: % is scaled to controls: 0 for no effect and ±100 for the full control effect
#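 AlphaScreen with GST-Six1 and His-Eya2 (5X mix: 250 nM and 500 nM), glutathione donor and nickel acceptor beads; buffer 50 mM Tris pH 8.0, 300 mM NaCl, 1 mM TCEP; 1 h at 37 C in the dark.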
# BAZ2B inh: inhibitors of human BAZ2B bromodomain | AID 504333 | AlphaScreen BAZ2B-H3K14Ac peptide displacement | Potency, µM (highest dose often 114 µM), for inactives: at the highest dose activity change, negative = inhibition, actives largely listed as inhibitors | 360,000 compounds, 4.4% hits; also: potency is read from the fitted curve at half-maximal effect; % is scaled to controls: 0 for no effect and ±100 for the full control effect; nearly all actives have a fitted effect of over 60% in size
#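 Multi-concentration screen (max 110 uM) measuring displacement of acetylated histone H3 peptide from BAZ2B by AlphaScreen, using 50 nM protein, 50 nM peptide and 10 ug/mL streptavidin donor plus Ni-chelate acceptor beads.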
# * hit, by the source's call; ? = inconclusive; / = no result given; ! = repeats disagree; [ ] = remark or other dose. An excerpt weighted towards active compounds, which were near 5.3% of everything screened. Unless noted, calls follow the shape of the dose curve; as a rule, active = well fitted inhibition curve with a large enough effect; inconclusive = small, poorly fitted or top-dose-only effect; inactive = no such curve, though single readings can be large or run the other way.
SMILES,CtBP-E1A inh,JMJD2A Tudor inh,TDP1 inh,HP1b chromo inh,Six1-Eya2 inh,BAZ2B inh
COc1cc([N+](=O)[O-])cc(/C=N/NC(=O)Cn2cncn2)c1O,/,25.1µM*,6.2%,22.0%,-90.4*,31.6µM*
Cc1ccc(CN(C(=O)COc2cccc([N+](=O)[O-])c2)c2ccccn2)o1,/,?,3.6%,1.7%,/,?
CNC(=O)c1ccc(Nc2nc(-c3ccccc3)nc3ccccc23)cc1,0.0,-13.4%,8.3%,7.9%,?,2.8%
C=CCn1c(Cc2nc3ccc(Cl)cc3[nH]2)n[nH]c1=S,-25.6,?,7.3%,6.2%,?,?
O=c1cc(-c2ccc(F)cc2)nc(SCc2nc(-c3ccccc3Cl)no2)[nH]1,/,-15.6%,2.7%,44.8%[57 µM],/,32.8%
O=C(CSc1nc(-c2ccccc2)no1)N1CCN(c2ccc(F)cc2)CC1,/,-1.0%,7.9%,30.4%,/,1.0%
CNC(=S)NCCc1cc2c(OC)ccc(OC)c2[nH]c1=O,/,17.8µM*,5.8%,7.6%,-1.7,/
CCOc1cc(C(N)=O)cc(Cl)c1OCc1ccccc1,/,-11.6%,-2.7%,23.8%,2.5,?
CC(Sc1nnc(CC(C)c2ccccc2)n1N)C(N)=O (stereo unspecified),5.4,2.0%,/,52.5%,2.4,-23.7%
Cc1[nH][nH]c(=O)c1C(c1ccc(-c2ccc(Cl)c(C(=O)O)c2)o1)c1c(C)[nH][nH]c1=O,-2.3,50.1µM*,?,27.5%,?,39.8µM*
CC(=O)c1ccc(NC(=O)Cc2cccs2)cc1,-0.3,?,/,-16.2%,-15.2,50.1µM*
Clc1cccc(CN2CCC3CC2c2cc(N4CCCCC4)ccc23)c1 (stereo unspecified),-17.6,44.7µM*,/,?,-27.8,/
O=C(Nc1ccccc1)N(Cc1cccc(Cl)c1)c1ccccn1,/,76.2%,-0.5%,104.9%,/,66.5%
C#CCOCCOCCOCCNc1nc(N2CCN(C(=O)CCCCCCCCCCNC(=O)[C@H](CCC(=O)O)n3cc(CCCCCN)nn3)CC2)nc(N2CCN(C(=O)CCCCCCCCCCNC(=O)[C@@H]([C@H](C)O)n3cc(C)nn3)CC2)n1,/,?,4.4%,16.4%,-5.3,-37.9%
COc1ccc(CCNCc2ccccc2N2CCCC2)cc1,-12.0,20µM*,/,-4.9%,7.9,56.2µM*
COc1cccc([C@@H]2Oc3ccc(Br)cc3C[C@H]2OC(=O)Nc2cc(OC)c(OC)c(OC)c2)c1,/,/,4.4%,/,/,/
CCC(C)NC(=O)c1sc2nc3n(c(=O)c2c1C)CCC3 (stereo unspecified),/,-8.9%,0.0%,40.5%,/,-1.6%
Cc1ccc2c(c1)c(C)c(C)n2CC(O)Cn1nc(C)c(Br)c1C (stereo unspecified),-15.9,50.1µM*,11.0%,-35.5%,-27.4,44.7µM*
O=c1[nH]c2ccc(NCc3ccccc3F)cc2[nH]1,/,?,2.3%,-0.6%,/,?
Cc1ccc(CCNC(=O)c2sc3nc4n(c(=O)c3c2C)CCCC4)cc1,/,-19.7%,2.6%,12.1%,/,?
CCOc1ccc2c(c1)NC(c1ccc(OCC)c(OCC)c1)=NC(c1ccc(F)cc1)=N2,/,25.1µM*,11.6%,?,/,?
CCn1c(-c2cc(-c3cc(OC)ccc3OC)nc3ccccc23)n[nH]c1=S,-4.6,20µM*,2.0%,28.0%,-0.2,?
COc1ccc(CCC(=O)NNC(=O)c2ccc(OC)cc2)cc1,4.0,-10.5%,-6.5%[0.0935 µM],-4.1%,13.2,6.7%
Cc1ccc(C(=O)c2coc3c2C(=O)C(=O)c2ccccc2-3)cc1,-7.6,?,6.6%,-25.2%,-7.0,?
CC(C)NC(=O)C(=O)NNC(=O)CCc1ccccc1,5.9,14.1µM*,-2.5%,19.9%,-2.1,-38.8%
SMILES,CtBP-E1A inh,JMJD2A Tudor inh,TDP1 inh,HP1b chromo inh,Six1-Eya2 inh,BAZ2B inh
CCCCN(C(=O)c1cc(-c2ccco2)nc2ccccc12)c1c(N)n(CCCC)c(=O)[nH]c1=O,-3.8,?,/,-23.3%,-2.3,?
CC1(C)Cc2ccccc2C2CC(O)C(=O)N21 (stereo unspecified),-2.8,89.1µM*,6.0%,-13.3%,0.0,-29.6%
CN1CCN(c2ncc3c(n2)CCN(Cc2cc(Br)cs2)C3)CC1,/,56.2µM*,11.2%,-1.9%,/,?
O=C(CSc1nnnn1Cc1ccccc1)N1CCN(c2ccccc2)CC1,3.9,89.1µM*,6.2%,1.8%,8.4,-7.7%
COc1cc(/C=N/NC(=O)c2cccnc2)ccc1OC(=O)c1ccc([N+](=O)[O-])cc1,3.0,-20.7%,44.7µM*,64.6%,-10.1,?
COc1ccccc1N1CCN(Cc2cc(Br)c(O)c3ncccc23)CC1,-84.6*,39.8µM*,8.8%,18.0%,-91.7*,12.6µM*
COc1ccc(-c2sc3ccccc3c2-c2ccc(O)cc2)cc1,-3.1,-30.3%,0.4%,5.7%,-4.2,/
COc1cccc(CN2CCC(C(=O)N3CCN(Cc4ccc5c(c4)OCO5)CC3)CC2)c1OC,6.2,3.16µM*,3.1%,?,7.1,-13.2%
O=C(Nc1cccc(Cl)c1)N1CCSc2ccccc21,/,-12.2%,1.2%,19.4%,/,-15.1%
COCCCNC(=O)CSc1nc2c(sc3ccccc32)c(=O)n1CCc1ccc(OC)c(OC)c1,/,-30.0%,4.4%,10.8%,/,-1.2%
CCOC(=O)c1cccc(NC(=O)c2cc3c(=O)n(Cc4ccccc4)ccc3nc2C)c1,/,-16.7%,7.1%,57.5%,/,-2.3%
CCOc1cc(/C=C2/SC(=S)N(CC(=O)O)C2=O)ccc1OC(=O)c1cccs1,?,?,/,-1.4%,-18.8,?
CCCN1CCN(c2ncnc3sc(C(=O)Nc4cccc(Cl)c4C)c(C)c23)CC1,/,-26.2%,-3.8%,9.3%,/,-27.7%
CCOc1ccccc1N(C)C(=O)c1cc(S(=O)(=O)NCCc2ccc(Cl)cc2)ccc1F,/,-24.8%,0.0%,4.7%,/,3.2%
C#CCOCCOCCOCCNc1nc(N2CCN(C(=O)Cn3cc(CCCCN)nn3)CC2)nc(N2CCN(C(=O)[C@H](Cc3ccc(O)cc3)n3cc(CCO)nn3)CC2)n1,8.3,-5.1%,/,37.0%,-7.1,/
CN(CCNC(=O)c1cc2c(=O)n(C)c3ccccc3c2n1C)Cc1ccccc1,-10.5,-26.1%,1.3%,28.1%,-17.2,-35.3%
O=c1c2cn[nH]c2[nH]c(=S)n1-c1ccccc1,7.6,79.4µM*,-8.7%,4.6%,13.8,-3.8%
O=C(/C=C\c1ccc2c(c1)OCO2)NC1CC(=O)N(c2ccc(F)cc2)C1 (stereo unspecified),/,-2.3%,2.6%,24.2%,/,1.2%
CCOC(=O)C1=C(C)N=c2s/c(=C\c3ccc(O)c([N+](=O)[O-])c3)c(=O)n2C1c1ccccc1OC (stereo unspecified),-13.5,10µM*,/,?,3.7,8.91µM*
